The text below walks through data of PubChem BioAssay (NCATS).

This experiment is described as follows: qHTS profiling of the MIPE4 collection as inhibitors of Plasmodium falciparum (HB3) proliferation (AID 743347).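 Note: plate controls were DMSO vehicle wells for no effect and artemisinin wells for full effect.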 The conditions noted are these: P. falciparum HB3 in erythrocytes, SYBR Green DNA, 72 h; at 28.5 µM (top of the series) unless noted. Summed up:
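Erythrocytes infected with P. falciparum (0.3% parasitemia, 2.5% hematocrit) incubated with compounds 72 h at 37 C, 5% CO2. Lysis with saponin/Triton buffer containing SYBR Green I, overnight at room temperature in the dark; DNA fluorescence (485/535 nm) normalised to 0.29 uM artemisinin and DMSO.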
A general note: qHTS replaces the single test concentration by a dilution series.
`CCCCc1ccc(NS(=O)(=O)c2ccc(C)c(C(=O)N3CCN(c4cccc(C)c4C)CC3)c2)cc1`: the growth, % of control stood at 257%.

Regarding `Cc1cccc2c1CC[C@H](CN1CCC(c3c(Cl)cccc3Cl)CC1)C[C@@H]2O`, the growth, % of control came out at 9.19%.

On to `CC[C@]1(O)C[C@H]2CN(CCC3=c4ccccc4=N[C]3[C@@](C(=O)OC)(c3cc4c(cc3OC)N(C)[C@H]3[C@@](O)(C(N)=O)[C@H](O)[C@]5(CC)C=CCN6CC[C@]43[C@@H]65)C2)C1`, for which the growth, % of control amounted to 17.4%.

In the case of `O=c1[nH]c(=O)n([C@H]2C[C@@H](O)[C@@H](CO)O2)cc1I`, the growth, % of control came out at 62.7%.

Regarding `Cc1nc(NC(=O)N2CCC[C@@H]2C(N)=O)sc1-c1csc(C(C)(C)C)n1`, the growth, % of control worked out at 14.5%.

For `O=C(Nc1ccc(OC(F)(F)F)cc1)c1sccc1NCc1ccnc2ccccc12`, the growth, % of control stood at 67.5%.

`O=C1CN2Cc3c(ccc(Cl)c3Cl)N=C2N1` displayed a growth, % of control of 85.4%.

As to `Cc1c(C(=O)Nc2ccc(N3C[C@@H](C)O[C@@H](C)C3)nc2)cccc1-c1ccc(OC(F)(F)F)cc1`, the growth, % of control was found to be 46.7%.

As to `CC(C)C[C@@H](C(=O)N[C@H](C(=O)OC1CCCC1)c1ccccc1)[C@H](O)C(=O)NO`, the growth, % of control turned out to be 7.8%.

`NCC1CCC(C(=O)O)CC1` (stereo not drawn): the growth, % of control is 159%.

On to `CN(C)CCN(C)C(=O)c1ccc(NC(=O)Nc2ccc(-c3nc(N4CCOCC4)c4ccn(CC(F)(F)F)c4n3)cc2)cc1`, for which the growth, % of control was determined as 5.21%.

`CC(=O)OCC(=O)[C@@]1(O)CC[C@H]2[C@@H]3CCC4=CC(=O)C=C[C@]4(C)[C@@H]3[C@@H](O)C[C@@]21C` registered a growth, % of control of 80.7%.

For the molecule `CCOC(=O)c1c(CSc2ccccc2)n(C)c2cc(Br)c(O)c(CN(C)C)c12`, the growth, % of control came to 2.97%.

`CCc1cc(-c2n[nH]c(C)c2-c2ccc3c(c2)OCCO3)c(O)cc1O` gave a growth, % of control of 39.1%.

As to `CC(=O)NCCC(=O)N[C@@H](CCC(N)=O)C(=O)N[C@@H](CO)C(=O)N[C@@H](CCC(N)=O)C(=O)N[C@@H](CCC(N)=O)C(=O)N[C@H](C(=O)N[C@@H](Cc1ccccc1)C(=O)N[C@]1(C)CCCCCCC=CCCC[C@@](C)(C(=O)N[C@@H](CCC(N)=O)C(=O)N[C@@H](CC(N)=O)C(N)=O)NC(=O)[C@H](CC(C)C)NC(=O)[C@H](CC(C)C)NC(=O)[C@@H](CCCNC(=N)N)NC(=O)[C@H](Cc2c[nH]c3ccccc23)NC(=O)[C@H](CC(C)C)NC(=O)[C@H](CC(N)=O)NC1=O)[C@H](C)O`, the growth, % of control was found to be 30.1%.

For `Cc1ccccc1C(C(=O)NC1CCCCC1)N(C(=O)CNc1ccc(C#N)cc1)c1cccc(F)c1` (stereo not drawn), the growth, % of control came out at 530%.

As to `CC[C@H]1OC(=O)[C@H](C)[C@@H](O[C@H]2C[C@@](C)(OC)[C@@H](O)[C@H](C)O2)[C@H](C)[C@@H](O[C@@H]2O[C@H](C)C[C@H](N(C)C)[C@H]2O)[C@](C)(O)C[C@H](C)C(=NOCOCCOC)[C@H](C)[C@@H](O)[C@]1(C)O`, the growth, % of control is 82.6%.

Take `COc1ccc(CCC(=O)Nc2nc3ccc(Cl)cc3s2)cc1OC`: the growth, % of control stood at 28.3%.

`COc1ccc(Cn2ccc3ccc(C(=O)NO)cc32)cc1` had a growth, % of control of 3.68%.

On to `O=C(O)CCC=CCC[C@@H]1[C@H](N2CCCCC2)[C@@H](O)C[C@@H]1OCc1ccc(-c2ccccc2)cc1`, for which the growth, % of control is 63%.

Molecule `O=C(Nc1ncc(SCCN2CCCC2)s1)[C@]1(c2ccc(S(=O)(=O)C3CC3)cc2)C[C@@H]1C1CCCCC1` showed a growth, % of control of 10.1%.

`N#CC(=C1Nc2ccccc2S1)c1ccnc(OCc2ccc(CN3CCOCC3)cc2)n1` came in with a growth, % of control of 10.8%.

On to `C[C@]12CCC3=C4CCC(=O)C=C4CC[C@@H]3[C@H]1CC[C@@]2(O)CC#N`, for which the growth, % of control was 93%.

`Cc1ccc(S(=O)(=O)Nc2nc3ccccc3nc2Nc2ccc3nsnc3c2)cc1` returned a growth, % of control of 77.4% [at 9.64 µM].

In the case of `CC1=C(CC(=O)O)c2cc(F)ccc2C1=Cc1ccc(S(C)=O)cc1` (stereo not drawn), the growth, % of control came to 52.4%.

`O=c1[nH]nc(OCCCc2ccc(Cl)cc2)c(NCc2cccnc2)c1Br` gave a growth, % of control of 10.3%.

For `COc1cc2c(cc1Cc1cccc(Cl)c1F)c(=O)c(C(=O)O)cn2[C@H](CO)C(C)C`, the growth, % of control was determined as 3.89%.

For the molecule `CC(C)C[C@@H](N)[C@H](O)C(=O)N[C@H](C(=O)N[C@H](C(=O)N[C@@H](CC(=O)O)C(=O)O)C(C)C)C(C)C`, the growth, % of control was determined as 107%.

In turn, `C=C1[C@H](n2cnc3c(=O)[nH]c(N)nc32)C[C@H](O)[C@H]1CO` gave a growth, % of control of 42.8%.

Turning to `C[C@@H](O[C@H]1OCCN(Cc2n[nH]c(=O)[nH]2)[C@@H]1c1ccc(F)cc1)c1cc(C(F)(F)F)cc(C(F)(F)F)c1`, the growth, % of control was found to be 34.2%.

On to `CC(O)=C(C#N)C(=O)Nc1ccc(C(F)(F)F)cc1`, for which the growth, % of control came to 83.8%.

The molecule `O[C@@H](COc1cccc2ncccc12)CN1CCN(C2c3ccccc3[C@@H]3[C@H](c4ccccc42)C3(F)F)CC1` (stereo partly drawn) showed a growth, % of control of 63.5%.

`Cc1csc(-c2nnc(Nc3ccc(Oc4ncccc4-c4ccnc(N)n4)cc3)c3ccccc23)c1` gave a growth, % of control of 26.8%.
